# Results from PubChem BioAssay (EPA / NIEHS).
# Values joined by “and” are separate entries in the source; they are usually repeats but may differ in a detail not shown here. Identical values can stand only once. Records with an inconclusive call do not appear. More than one record can exist for a structure, and the calls need not agree. Active and inactive are the calls of the source. The calls were made as follows, unless noted: active = hit-call score of the fitted dose curve at least 0.9, where 1 is the maximum; inconclusive = response in the unintended direction; inactive = score below 0.9.
# How the values were obtained:
# [1] = ATG_TGFb_CIS: Attagene CIS-FACTORIAL HepG2 Assay for human Transforming Growth Factor (TGF) (AID 2282967; active = hit-call score of the fitted dose curve at least 0.9, where 1 is the maximum; inactive = score below 0.9); settings: HepG2 Attagene CIS TGFb reporter, mRNA transcription; actives raise or lower the signal
# Method in brief: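 Endogenous TGFB1-linked transcription factor activity read as reporter mRNA via RT-PCR and capillary electrophoresis, 24 h after dosing transiently transfected HepG2 cells. Gain or loss of signal fitted relative to DMSO.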
# [2] = target: Nuclear receptor subfamily 1 group I member 3 (Homo sapiens) (UniProt Q14994); assay: ATG_CAR_TRANS: Attagene TRANS-FACTORIAL HepG2 Assay for human Constitutive Androstane Receptor (CAR) (AID 2282969); settings: HepG2 Attagene TRANS-FACTORIAL CAR reporter;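 also: activators raise reporter mRNA above DMSO so AC50 marks induction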
# Nuclear receptor subfamily 1 group I member 3 (Homo sapiens), sequence (Q14994 whole entry, looked up, the tested form may be a part): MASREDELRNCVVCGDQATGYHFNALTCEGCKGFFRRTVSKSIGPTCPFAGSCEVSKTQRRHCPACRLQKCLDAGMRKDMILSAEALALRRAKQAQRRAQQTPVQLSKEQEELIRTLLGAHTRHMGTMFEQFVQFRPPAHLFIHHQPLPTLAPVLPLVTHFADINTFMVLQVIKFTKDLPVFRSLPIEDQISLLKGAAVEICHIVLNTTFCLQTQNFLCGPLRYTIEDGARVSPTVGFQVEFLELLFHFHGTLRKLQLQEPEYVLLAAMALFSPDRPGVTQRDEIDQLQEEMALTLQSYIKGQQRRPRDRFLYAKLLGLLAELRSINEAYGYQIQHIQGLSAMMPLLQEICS
# Method in brief: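 HepG2 cells transiently transfected with GAL4-UAS reporter units; TRANS format reads activity of exogenous chimeric NR-Gal4 protein. After 24 h dosing, reporter mRNA quantified by RT-PCR, 6-FAM labelling and capillary electrophoresis; gain of signal fitted against DMSO.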
# [3] = target: Estrogen receptor (Homo sapiens) (UniProt P03372); assay: ATG_ERa_TRANS: Attagene TRANS-FACTORIAL HepG2 Assay for human Estrogen Receptor alpha (ERa) (AID 2282970); settings: HepG2 Attagene TRANS ERa GAL4 reporter, mRNA
# Estrogen receptor (Homo sapiens), sequence (P03372 whole entry, looked up, the tested form may be a part): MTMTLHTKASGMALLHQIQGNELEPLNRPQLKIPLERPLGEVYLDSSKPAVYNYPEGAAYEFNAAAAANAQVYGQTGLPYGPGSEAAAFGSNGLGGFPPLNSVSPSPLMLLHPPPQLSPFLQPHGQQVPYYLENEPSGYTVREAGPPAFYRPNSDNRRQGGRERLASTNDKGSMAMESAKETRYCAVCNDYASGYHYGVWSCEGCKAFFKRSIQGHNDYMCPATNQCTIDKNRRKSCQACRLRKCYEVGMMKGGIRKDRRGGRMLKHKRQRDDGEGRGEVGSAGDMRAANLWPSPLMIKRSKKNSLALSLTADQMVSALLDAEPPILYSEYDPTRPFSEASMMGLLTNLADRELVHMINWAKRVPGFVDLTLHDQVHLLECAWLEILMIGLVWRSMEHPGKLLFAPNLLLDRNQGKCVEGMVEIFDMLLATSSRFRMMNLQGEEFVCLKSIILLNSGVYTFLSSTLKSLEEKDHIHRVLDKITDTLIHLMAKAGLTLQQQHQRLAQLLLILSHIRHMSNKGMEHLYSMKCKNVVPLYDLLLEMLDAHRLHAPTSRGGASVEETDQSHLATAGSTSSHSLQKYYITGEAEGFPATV
# Method in brief: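 HepG2 cells transiently transfected with multiplexed GAL4-UAS reporter units; ERa activity read via exogenous chimeric NR-Gal4 protein. After 24 hour compound exposure, reporter mRNA measured by RT-PCR with 6-FAM labelling and capillary electrophoresis; gain-of-signal fitted relative to DMSO.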
# [4] = target: X-box-binding protein 1 (Homo sapiens) (UniProt P17861); assay: ATG_Xbp1_CIS: Attagene CIS-FACTORIAL HepG2 Assay for human X-box Binding Protein 1 (XBP1) (AID 2282972; active = hit-call score of the fitted dose curve at least 0.9, where 1 is the maximum; inactive = score below 0.9); settings: HepG2 XBP1 cis-element reporter, Attagene multiplex; actives raise or lower the signal
# X-box-binding protein 1 (Homo sapiens), sequence (P17861 whole entry, looked up): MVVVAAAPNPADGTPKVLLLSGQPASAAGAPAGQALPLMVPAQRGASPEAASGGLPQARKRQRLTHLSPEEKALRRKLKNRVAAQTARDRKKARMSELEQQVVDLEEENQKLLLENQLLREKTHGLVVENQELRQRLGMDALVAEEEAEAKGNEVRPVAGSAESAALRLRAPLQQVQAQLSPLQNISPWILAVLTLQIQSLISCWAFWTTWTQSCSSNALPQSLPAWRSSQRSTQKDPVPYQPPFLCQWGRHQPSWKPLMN
# Method in brief: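 HepG2 cells transiently transfected with cis-regulated multiple reporter transcription units; endogenous transcription factor activity measured 24 hours after chemical dosing. Reporter mRNA quantified by RT-PCR, 6-FAM primer extension, HpaI digestion and capillary electrophoresis; bidirectional fitting versus DMSO.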
# [5] = ATG_GAL4_TRANS: Attagene TRANS-FACTORIAL HepG2 Assay for GAL4 (Internal Marker) (AID 2282976); settings: HepG2 Attagene TRANS GAL4 internal marker reporter
# Method in brief: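 HepG2 cells transiently transfected with multiplexed GAL4-UAS reporter constructs were dosed for 24 h. Reporter mRNA was measured by RT-PCR, 6-FAM primer extension, HpaI digestion and capillary electrophoresis, and gain of signal was fitted relative to DMSO.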
# [6] = target: Estrogen-related receptor gamma (Homo sapiens) (UniProt P62508); assay: ATG_ERRg_TRANS: Attagene TRANS-FACTORIAL HepG2 Assay for human Estrogen-Related Receptor gamma (ERRg) (AID 2282977); settings: HepG2 Attagene TRANS reporter, ERRg transactivation;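 also: hits increase reporter signal over DMSO so potencies reflect activators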
# Estrogen-related receptor gamma (Homo sapiens), sequence (P62508 whole entry, looked up, the tested form may be a part): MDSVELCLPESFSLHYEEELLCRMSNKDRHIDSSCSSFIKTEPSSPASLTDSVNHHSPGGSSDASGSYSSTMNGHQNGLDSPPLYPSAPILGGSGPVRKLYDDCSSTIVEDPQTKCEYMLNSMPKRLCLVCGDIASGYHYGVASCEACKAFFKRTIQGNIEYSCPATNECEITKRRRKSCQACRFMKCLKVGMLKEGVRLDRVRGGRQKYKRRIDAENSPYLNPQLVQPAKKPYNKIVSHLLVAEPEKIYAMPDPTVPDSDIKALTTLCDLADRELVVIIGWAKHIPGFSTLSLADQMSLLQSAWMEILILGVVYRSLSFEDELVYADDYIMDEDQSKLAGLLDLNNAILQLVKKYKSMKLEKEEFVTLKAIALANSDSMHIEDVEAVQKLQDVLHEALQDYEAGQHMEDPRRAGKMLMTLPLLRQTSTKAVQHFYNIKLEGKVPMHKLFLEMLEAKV
# Method in brief: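 HepG2 cells transiently transfected with multiplexed GAL4-UAS reporter units driven by chimeric NR-Gal4 proteins; 24 h exposure. Reporter mRNA quantified by RT-PCR, fluorescent labelling, HpaI digestion and capillary electrophoresis; gain of signal vs DMSO.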
# [7] = target: Glucocorticoid receptor (Homo sapiens) (UniProt P04150); assay: ATG_GR_TRANS: Attagene TRANS-FACTORIAL HepG2 Assay for human Glucocorticoid Receptor (GR) (AID 2282978); settings: HepG2 Attagene TRANS GR reporter, mRNA transcription;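 also: activators score as hits since higher reporter transcript over DMSO is fitted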
# Glucocorticoid receptor (Homo sapiens), sequence (P04150 whole entry, looked up, the tested form may be a part): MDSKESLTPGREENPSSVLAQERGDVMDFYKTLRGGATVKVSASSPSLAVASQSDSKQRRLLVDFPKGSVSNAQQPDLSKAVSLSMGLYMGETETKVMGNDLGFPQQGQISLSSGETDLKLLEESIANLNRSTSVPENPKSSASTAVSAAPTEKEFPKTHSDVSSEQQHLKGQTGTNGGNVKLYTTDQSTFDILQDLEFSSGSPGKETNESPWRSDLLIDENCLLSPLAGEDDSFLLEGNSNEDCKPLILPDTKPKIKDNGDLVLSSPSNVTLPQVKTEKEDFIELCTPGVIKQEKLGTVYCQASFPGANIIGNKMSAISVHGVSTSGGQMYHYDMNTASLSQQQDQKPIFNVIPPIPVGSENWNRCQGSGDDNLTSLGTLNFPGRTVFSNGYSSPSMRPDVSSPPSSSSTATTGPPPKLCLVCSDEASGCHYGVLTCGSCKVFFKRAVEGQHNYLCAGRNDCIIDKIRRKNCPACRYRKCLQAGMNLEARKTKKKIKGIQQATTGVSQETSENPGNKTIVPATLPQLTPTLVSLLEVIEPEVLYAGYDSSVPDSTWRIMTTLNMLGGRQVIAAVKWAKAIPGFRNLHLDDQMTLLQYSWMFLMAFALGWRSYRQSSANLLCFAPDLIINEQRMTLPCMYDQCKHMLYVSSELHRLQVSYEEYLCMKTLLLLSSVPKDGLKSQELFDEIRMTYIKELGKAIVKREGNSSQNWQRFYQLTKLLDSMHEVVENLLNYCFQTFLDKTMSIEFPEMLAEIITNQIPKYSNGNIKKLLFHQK
# Method in brief: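 Transient MRTU transfection of HepG2 (GAL4-UAS reporters, exogenous NR-GAL4 chimeras), 24 h dosing. Readout: reporter transcript via RT-PCR + capillary electrophoresis fluorescence. Positive direction vs DMSO baseline.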
# [8] = target: Steroid hormone receptor ERR1 (Homo sapiens) (UniProt P11474); assay: ATG_ERRa_TRANS: Attagene TRANS-FACTORIAL HepG2 Assay for human Estrogen-Related Receptor alpha (ERRa) (AID 2282971); settings: HepG2 Attagene TRANS reporter, ERRa transactivation
# Steroid hormone receptor ERR1 (Homo sapiens), sequence (P11474 whole entry, looked up, the tested form may be a part): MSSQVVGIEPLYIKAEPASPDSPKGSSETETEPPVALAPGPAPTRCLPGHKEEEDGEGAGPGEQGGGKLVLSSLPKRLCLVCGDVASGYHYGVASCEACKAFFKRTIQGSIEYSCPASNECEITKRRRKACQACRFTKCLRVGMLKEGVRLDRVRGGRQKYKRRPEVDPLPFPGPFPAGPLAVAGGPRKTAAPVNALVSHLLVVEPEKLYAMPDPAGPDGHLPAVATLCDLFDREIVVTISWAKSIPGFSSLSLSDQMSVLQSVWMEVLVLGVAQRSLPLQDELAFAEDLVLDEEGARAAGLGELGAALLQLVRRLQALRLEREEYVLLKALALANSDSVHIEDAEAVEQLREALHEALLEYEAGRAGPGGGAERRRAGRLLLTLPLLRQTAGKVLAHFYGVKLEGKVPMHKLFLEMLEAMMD
# Method in brief: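 HepG2 cells transiently transfected with multiplexed GAL4-UAS reporter units reading chimeric ERRa-Gal4 activity; 24 h compound exposure. Reporter mRNA measured by RT-PCR, 6-FAM labelling, HpaI digest and capillary electrophoresis; gain of signal fitted versus DMSO baseline.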
# [9] = ATG_M_19_TRANS: Attagene TRANS-FACTORIAL HepG2 Assay for M19 Transcription Factor (Internal Marker) (AID 2282974); settings: HepG2 Attagene TRANS-FACTORIAL M19 internal marker reporter
# Method in brief: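 24 h chemical exposure of transiently transfected HepG2 (MRTU library). RNA → oligo(dT) RT → PCR → 6-FAM labelling → HpaI cut → CE fluorescence. Positive-direction fit vs DMSO baseline; background internal-marker readout.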
structure (smiles),measurement,setting,value
Oc1cccc2c(O)cccc12,outcome,[1],inactive
same,outcome,[2],inactive
same,AC50,[3],11.1 µM (active)
same,outcome,[4],inactive
same,outcome,[5],inactive
same,outcome,[6],inactive
same,outcome,[7],inactive
CN(C)CCOC(c1ccccc1)c1ccccc1,outcome,[1],inactive
same,outcome,[3],inactive
same,outcome,[4],inactive
same,outcome,[7],inactive
FC(F)(F)C1(F)C(F)(F)C(F)(F)C(F)(F)C1(F)F,outcome,[1],inactive
same,outcome,[3],inactive
same,outcome,[8],inactive
same,outcome,[4],inactive
same,outcome,[9],inactive
same,outcome,[5],inactive
same,outcome,[7],inactive
CCCCCCCCCCCC[N+](C)(C)Cc1ccccc1,outcome,[1],inactive
same,AC50,[4],11.1 µM (active)
same,outcome,[4],inactive
same,AC50,[9],168 µM (active)
same,outcome,[9],inactive
same,outcome,[7],inactive
CCc1cccc(CC)c1N(COC)C(=O)CS(=O)(=O)O,outcome,[1],inactive
same,outcome,[3],inactive
same,outcome,[4],inactive
same,outcome,[9],inactive
same,outcome,[5],inactive
same,outcome,[6],inactive
Cc1cc(C(C)(C)C)c(O)c(C(C)(C)C)c1,outcome,[1],inactive
same,outcome,[2],inactive
same,AC50,[4],33.4 µM (active) and 89.6 µM (active)
same,outcome,[9],inactive
same,AC50,[7],100 µM (active)
O=C1NS(=O)(=O)c2ccccc21,outcome,[1],inactive
same,outcome,[4],inactive
same,outcome,[9],inactive
same,outcome,[5],inactive
CCCCCCCCCCCCOC(=O)c1cc(O)c(O)c(O)c1,outcome,[1],inactive
same,AC50,[3],11.1 µM (active)
same,AC50,[4],11.1 µM (active)
same,outcome,[9],inactive
same,outcome,[7],inactive
O=C(O)CN(CCCN(CC(=O)O)CC(=O)O)CC(=O)O,outcome,[1],inactive
same,outcome,[2],inactive
same,outcome,[4],inactive
same,outcome,[5],inactive
COC(=O)C(F)(F)C(F)(F)C(F)(F)F,outcome,[1],inactive
same,outcome,[3],inactive
same,outcome,[4],inactive
same,outcome,[9],inactive
same,outcome,[5],inactive
same,outcome,[7],inactive
CCCCCCC(C)(C)C(=O)O,outcome,[1],inactive
same,outcome,[2],inactive
same,AC50,[3],26.4 µM (active)
same,outcome,[4],inactive
same,outcome,[6],inactive
CCC(C)c1ccccc1O (stereo not given),outcome,[1],inactive
same,outcome,[2],inactive
same,outcome,[4],inactive
same,outcome,[9],inactive
same,outcome,[5],inactive
same,outcome,[6],inactive
CCCCCCCCCCCC(=O)NCCCN(C)C,outcome,[1],inactive
same,outcome,[3],inactive
same,AC50,[4],19.1 µM (active)
same,outcome,[9],inactive
CN(Cc1cnc2nc(N)nc(N)c2n1)c1ccc(C(=O)N[C@@H](CCC(=O)O)C(=O)O)cc1,outcome,[1],inactive
same,outcome,[3],inactive
same,outcome,[4],inactive
same,outcome,[9],inactive
same,outcome,[5],inactive
CC1=NN(c2ccccc2)C(=O)C1,outcome,[1],inactive
same,outcome,[4],inactive
same,outcome,[9],inactive
NCCN,outcome,[1],inactive
same,outcome,[3],inactive
same,outcome,[4],inactive
same,outcome,[9],inactive
same,outcome,[5],inactive
FC(F)(F)C(F)(F)C(F)(F)C(F)(F)I,outcome,[1],inactive
same,outcome,[3],inactive
same,outcome,[8],inactive
same,outcome,[4],inactive
same,outcome,[9],inactive
CC1COCc2cc3c(cc21)C(C)(C)C(C)C3(C)C (stereo not given),outcome,[1],inactive
same,outcome,[2],inactive
same,AC50,[3],11.8 µM (active)
same,AC50,[4],73.4 µM (active)
same,outcome,[7],inactive
CCCCC(CC)C(=O)O (stereo not given),outcome,[1],inactive
same,outcome,[4],inactive
same,outcome,[9],inactive
same,outcome,[5],inactive
CCO[Si](C)(C)OCC,outcome,[1],inactive
same,outcome,[4],inactive
same,outcome,[9],inactive
same,outcome,[5],inactive
same,outcome,[6],inactive
Cc1[nH]nc2c1N=C(c1ccccc1Cl)c1cc([N+](=O)[O-])ccc1N2,outcome,[1],inactive
same,outcome,[4],inactive
same,outcome,[9],inactive
CC(=O)Nc1ccc(O)cc1,outcome,[1],inactive
same,outcome,[4],inactive
O=C(C=C(O)C(F)(F)F)C(F)(F)F,outcome,[1],inactive
same,outcome,[3],inactive
same,outcome,[8],inactive
same,outcome,[4],inactive
same,outcome,[9],inactive
same,outcome,[5],inactive
same,outcome,[7],inactive
Cn1sccc1=O,outcome,[1],inactive
same,outcome,[8],inactive
same,AC50,[4],160 µM (active)
same,outcome,[9],inactive
same,outcome,[7],inactive
CCCC=O,outcome,[1],inactive
same,outcome,[8],inactive
same,outcome,[4],inactive
same,outcome,[9],inactive
same,outcome,[5],inactive
same,outcome,[6],inactive
same,outcome,[7],inactive
COc1cc([N+](=O)[O-])ccc1N,outcome,[1],inactive
same,outcome,[2],inactive
same,outcome,[4],inactive
same,outcome,[9],inactive
same,outcome,[5],inactive
CCCCc1ccc2ccccc2c1S(=O)(=O)O,outcome,[1],inactive
same,outcome,[2],inactive
same,outcome,[3],inactive
same,outcome,[4],inactive
same,outcome,[9],inactive
same,outcome,[6],inactive
CCC(=O)O,outcome,[1],inactive
same,outcome,[3],inactive
same,outcome,[4],inactive
same,outcome,[9],inactive
same,outcome,[5],inactive
same,outcome,[7],inactive
OCC(CO)(CBr)CBr,outcome,[1],inactive
same,outcome,[4],inactive
same,outcome,[9],inactive
same,outcome,[6],inactive
O=C(CCCN1CCC(O)(c2ccc(Cl)cc2)CC1)c1ccc(F)cc1,outcome,[1],inactive
same,AC50,[4],50.3 µM (active)
same,outcome,[9],inactive
FC(F)(F)N1C(F)(F)C(F)(F)OC(F)(F)C1(F)F,outcome,[1],inactive
same,outcome,[2],inactive
same,outcome,[3],inactive
same,outcome,[4],inactive
same,outcome,[5],inactive
same,outcome,[7],inactive
